Screens (PubChem)
Compounds with a hit are over-represented: about 7.3% of the library has one in this group of screens.
SMN2 splice enh: increases expression of the SMN2 splice variant. HEK293 SMN2-luciferase splicing reporter, luminescence, 30-36 h. Potency, µM (top dose mostly 46.1 µM), for the others: at the highest dose activity change, positive = activation, hits mostly activators. 210,000 tested, 2.8% active. AID 1458; also: % of control where 0% means no effect; nearly all actives have a fitted effect of over 55% in size
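HEK293 cells carry an SMN2 […]–luciferase reporter in which exon 7 inclusion puts luciferase in frame. Cells were plated 10-12 h before compound addition, then incubated 30-36 h at 37C. ONE-Glo luminescence was read; sodium butyrate at 4.5 mM final served as control.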
Rab9 prom act: activates the Rab9 promoter. AID 485297. Huh7 Rab9 promoter-luciferase reporter, luminescence, 24 h. 320,000 tested, 2.8% active. Potency, µM (series often up to 9.22 µM), without a hit: at the highest dose activation, negative = inhibition, usual class: activators; also: % of control where 0% means no effect; nearly all actives have a fitted effect of over 60% in size
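Promoter activation is measured as luciferase luminescence in Huh7 cells stably transfected with a Rab9 promoter–luciferase construct, following 24 h compound exposure at 37 °C and 10 min reagent incubation at ambient temperature.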
FLuc counter: counter-screen for miR-21 project: firefly luciferase inhibitors or activators; P08659; purified FLuc, Km substrates, luminescence inhibition; Potency, µM (series often up to 57.5 µM), for the others: at the highest dose activity change, negative = inhibition, actives largely listed as inhibitors; 360,000 tested, 6.9% active; AID 588342;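 also: plate controls were vehicle for no effect and reference inhibitor for full effect; nearly all actives have a fitted effect of over 55% in size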
Target sequence (P08659 whole entry, looked up): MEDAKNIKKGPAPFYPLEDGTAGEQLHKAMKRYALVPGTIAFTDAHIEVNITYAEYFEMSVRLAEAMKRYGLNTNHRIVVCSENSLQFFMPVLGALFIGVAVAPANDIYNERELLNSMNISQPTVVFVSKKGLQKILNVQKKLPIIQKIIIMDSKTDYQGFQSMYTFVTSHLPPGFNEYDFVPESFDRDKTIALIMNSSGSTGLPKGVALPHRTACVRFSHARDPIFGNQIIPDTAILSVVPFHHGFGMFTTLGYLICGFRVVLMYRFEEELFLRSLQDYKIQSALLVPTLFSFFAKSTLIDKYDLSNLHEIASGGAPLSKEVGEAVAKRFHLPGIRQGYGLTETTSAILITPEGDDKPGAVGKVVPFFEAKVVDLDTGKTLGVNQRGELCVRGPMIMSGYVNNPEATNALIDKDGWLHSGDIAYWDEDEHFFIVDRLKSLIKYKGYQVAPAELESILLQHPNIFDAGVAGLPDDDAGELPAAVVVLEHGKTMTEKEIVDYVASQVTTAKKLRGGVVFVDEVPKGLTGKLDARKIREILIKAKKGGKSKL
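Purified P. pyralis luciferase (10nM final) with 10uM D-luciferin and 10uM ATP (Km levels) in 50mM Tris acetate pH 7.5, 10mM Mg acetate, 0.01% Tween-20, 0.05% BSA; qHTS 6-point titration, ~60 µM downward; luminescence read.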
ELG1 genotox: inducers of genotoxicity in HEK293T ELG1-luciferase cells | AID 504466 | HEK293T ELG1-luciferase reporter, luminescence, 16 h | Potency, µM (titrated, usually from 46 µM), inactives show at the top dose activity change, positive = activation, hits mostly activators | 330,000 tested, 1.3% active; also: % of control where 0% means no effect; nearly all actives have a fitted effect of over 60% in size
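Cells (2,000/well) expressing the ELG1-luciferase fusion are dosed by pin tool and kept 16 hr at 37 °C, 5% CO2. Signal comes from ONE-Glo luciferase reagent after 30 min at room temperature.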
p53 reactivator: mutant p53 re-activation in reporter cells. H1299 p53-A138V BP100-luciferase reporter, luminescence, 24 h. Potency, µM (doses to about 92.2 µM), for inactives: top-dose activity change, positive = activation, actives largely listed as activators. 320,000 tested, 0.063% active; also: % of control where 0% means no effect; nearly all actives have a fitted effect of over 45% in size
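p53-null H1299 cells stably carrying temperature-sensitive p53-A138V and a BP100-luciferase reporter were pinned with compounds (4-point, 1:5 series) and held 24 hrs at 37 deg C. Luminescence was read 10 min after detection reagent.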
NPC1 prom act: NPC1 promoter activation. 320,000 tested, 2.4% active. Huh7 NPC1 promoter luciferase reporter, 24 h. Potency, µM (series often up to 9.22 µM), for inactives: at the highest dose activation, usual class: activators; also: % of control where 0% means no effect; nearly all actives have a fitted effect of over 60% in size
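Luminescence read-out of NPC1 promoter-driven luciferase in stably transfected Huh7 cells; compounds delivered in DMSO and left 24 h at 37C, 5% CO2, qHTS titration format.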
The depositor's hits bear a star; ? = inconclusive; . = not tested or not shown. Calls follow the shape of the dose curve; as a rule, active = well fitted curve in the direction sought with a large enough effect; inconclusive = small, poorly fitted or top-dose-only effect, or another doubt; inactive = no such curve, though single readings can be large; an effect the other way counts as inactive or inconclusive. Potency is read from the fitted curve at half-maximal effect.

SMILES | SMN2 splice enh | Rab9 prom act | FLuc counter | ELG1 genotox | p53 reactivator | NPC1 prom act
Cc1cc(N/N=C/c2cccc(Br)c2)nc2ccccc12 | 13µM* | ? | 4.8µM* | ? | ? | 3.2µM*
CC(C)c1ccc2oc(-c3cccc(NC(=O)c4ccc5c(c4)OCCO5)c3)nc2c1 | -3% | . | 2.1µM* | . | . | .
O=C(N/N=C/c1cccs1)c1cccc2cc[nH]c12 | -18% | ? | 24µM* | -8% | -4% | ?
N#CC1(NC(=O)COC(=O)c2ccccc2[N+](=O)[O-])CCCCC1 | . | -6% | ? | 6% | 24% | -1%
COC(=O)c1[nH]c2cc(OC)c(OC)cc2c1NC(=O)c1cccc(OC)c1 | -13% | 13% | 5.4µM* | -1% | 1% | 15%
CC(C)(C)c1ccc(OCC(=O)Nc2ccncc2)c(Br)c1 | . | -1% | 21µM* | 1% | . | -2%
CCCCCCCCC1OC1CCCCCCCC(=O)O (configuration not stated) | 12% | . | . | . | . | .
c1ccc(-n2cnc3cc(NCc4ccccn4)ccc32)cc1 | . | ? | 15µM* | ? | ? | ?
CCCCCCCCCCCCOCC1CO1 (configuration not stated) | -5% | . | . | . | . | .
O=C(COC(=O)c1ccco1)c1ccc(F)cc1 | . | 1% | 2.7µM* | ? | 15% | 0%
COc1ccc(Cl)cc1C(=O)Nc1ccc2c(c1)OCCO2 | . | 26% | 1.9µM* | ? | 11% | ?
Cc1nn(C)cc1/C=C/C(=O)c1ccccc1 | 19% | ? | 1.5µM* | ? | ? | ?
CCCc1cc(=O)oc2c(C)c(OCC(=O)N3CCC[C@@H]3C(=O)O)ccc12 | . | -2% | 6% | 4% | . | -6%
COc1cccc(CNC(=O)COC(=O)c2ccc(Cl)s2)c1 | . | . | . | 1% | 1% | .
COCCCN=Cc1c(C)[nH]n(-c2ccc(Br)c(C)c2)c1=O | 2.8µM* | 0.5µM* | 1.3µM* | ? | ? | 1.4µM*
CCC(=O)Nc1ccc(NC(=S)NC(=O)c2cc3ccccc3o2)cc1 | -13% | 2% | 3% | ? | 9% | 2%
CN(C)C(=S)Nc1nc2ccccc2s1 | . | ? | 12µM* | ? | 10% | ?
Nc1nc(N)nc(-c2ccccn2)n1 | -3% | -3% | 4% | -3% | 0% | -1%
COC(=O)c1c(NC(=S)NC(=O)c2ccco2)sc2c1CCCC2 | -5% | -6% | ? | 8% | 1% | -11%
Cn1c(=O)c2c(ncn2CC(=O)OCC(=O)Nc2cc(Cl)ccc2C#N)n(C)c1=O | . | . | . | 0% | -10% | .
C/C(=N\Nc1nc2ccccc2[nH]1)c1ccc([N+](=O)[O-])cc1 | . | -5% | -16% | 3% | -4% | 0%
COc1ccc(NC(=O)c2ccc(NC(=O)c3cccs3)cc2)cc1 | . | -1% | -3% | 21µM* | -4% | -1%
O=c1oc2ccccc2c(O)c1C=NCc1ccccn1 | 4% | -3% | ? | -9% | 3% | -10%
O=C1CN(CC(=O)Nc2cccc(Cl)c2Cl)c2ccccc2N1 | -4% | -3% | -2% | -3% | -4% | -1%
O=C1c2ccccc2CN1CCNC(=S)NC1CCCCC1 | . | 7% | -5% | 18% | 6% | 13%
SMILES | SMN2 splice enh | Rab9 prom act | FLuc counter | ELG1 genotox | p53 reactivator | NPC1 prom act
COc1cc(/C=C(\C#N)c2nc3ccc(C)cc3[nH]2)c([N+](=O)[O-])cc1OC | -25% | -1% | -5% | -1% | 6% | -1%
CCC(=O)Nc1c(-c2ccc3ccccc3c2)nc2ccccn12 | . | ? | 3.8µM* | 11% | 6% | 17%
Cc1ccc(NC(=O)c2oc3ccccc3c2C)nc1 | . | 3.2µM* | 12µM* | ? | -2% | 3.5µM*
COc1ccc(/C=N/NC(=O)CCn2c3ccccc3c3ccccc32)cc1O | -9% | -32% | 11µM* | 4% | 4% | -25%
Cc1ccc(N/C=C/C(=O)c2sc(-c3ccccc3)nc2C)cc1 | -12% | 2% | 6µM* | -4% | 24% | -2%
O=C(NC(C(=O)N/N=C/c1ccccc1)c1n[nH]c(=O)c2ccccc12)c1ccccc1 (configuration not stated) | . | ? | 19µM* | 4% | -5% | 0%
N#CC1(c2ccc(NC(=O)c3ccccc3F)cc2)CCCC1 | 2.8µM* | 0.79µM* | 1.9µM* | 1.8µM* | ? | 0.63µM*
O=C(N/N=C/c1cccc(OCc2ccccc2)c1)c1cccs1 | -11% | 28% | 13µM* | 5% | 1% | 23%
CC(CNC(=O)C1CCN(Cc2cc3ccccc3n2Cc2ccccc2)CC1)c1ccccc1 (configuration not stated) | . | . | 2% | . | . | .
Cc1cc(NCCCn2ccnc2)n2nc(-c3ccc(F)cc3)cc2n1 | 26% | 8% | 9.5µM* | 5% | 7% | 18%
CSc1ccc(NC(=O)Nc2cccn(Cc3ccccc3)c2=O)cc1 | . | -4% | 11µM* | 14% | 0% | -5%
CCC(=O)NC1CCc2cccc(OC)c2C1 (configuration not stated) | -3% | . | . | . | . | .
COc1ccc(/C=N/Nc2nc(N)cc(Cl)n2)cc1OC | 14% | 24% | 17µM* | 2% | -4% | 16%
O=C(O)c1cccc(NC(=O)c2cc(NC(=O)c3ccccc3)cc(NC(=O)c3ccccc3)c2)c1 | . | 3% | ? | 6% | 8% | 0%
Cn1nnc2c(NCc3ccc(Cl)cc3)ncnc21 | . | . | -1% | . | . | .
CCOc1ccc(Nc2cc(C)nc3nc(Cc4ccc(Cl)cc4)nn23)cc1 | -6% | . | 2% | . | . | .
COc1cccc(/C=C/c2ccc3cccc(O)c3n2)c1 | . | 17% | 1.5µM* | 23µM* | ? | ?
O=C(/C=C/c1cccs1)Nc1nncs1 | . | ? | 17µM* | 8% | 11% | ?
CCOC(=O)c1ccc(NC(=O)c2ccccc2[N+](=O)[O-])cc1 | 18µM* | 27% | ? | 12% | ? | 17%
C[C@H]1NC(=O)[C@@]2(C)[C@H](c3ccccc3)[C@H]3COc4ccccc4[C@@H]3N2C1=O | . | . | . | 5% | 2% | .
O=C(CCNc1cccc(Cl)c1)c1cccs1 | -5% | 26% | ? | 8% | 23% | 16%
COc1ccccc1C1C(C(N)=O)=C(C)Nc2nc(-c3ccccc3Cl)nn21 (configuration not stated) | -31% | -6% | -1% | 15% | -2% | -1%
CCN(CC)c1ccc2cc(-c3nc(-c4cc(OC)c(OC)c(OC)c4)no3)c(=O)oc2c1 | . | . | -6% | . | . | .
O=C(NNC(=O)c1cc(Br)c(Br)s1)c1ccncc1 | . | 2% | ? | 4% | 2% | 0%
CC1CC1c1ccc(/C=C(\C#N)C(=O)Nc2ccccc2Cl)o1 (configuration not stated) | ? | 22% | 19µM* | 18% | 1% | 16%
